Results filed as inconclusive are left out. Where a call stands in place of a potency, no number is given. Active and inactive are the calls of the source. Calls come from the whole dose curve; as a rule, active = well fitted inhibition curve with a large enough effect; inconclusive = small, poorly fitted or top-dose-only effect; inactive = no such curve, though single readings can be large or run the other way.
Assays:
[1] = ZIKV-mCherry secondary qHTS for Zika virus inhibitors (AID 1347158)
Summary of the method: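 Compounds were tested in Vero monkey kidney cells infected with recombinant mCherry-expressing Zika virus at MOI 1 for 48-72 h at 37 °C. Fixed cells were nuclear-stained and imaged, and infection rate was taken as the fraction of mCherry-positive cells.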

[2] = Tertiary RLuc qRT-PCR qHTS assay for Zika virus inhibitors (AID 1347169); note: nearly all actives have a fitted effect of over 55% in size
Summary of the method: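 Orthogonal cell-based infection assay using recombinant ZIKV-RLuc (Cambodian) in Vero cells; compound added prior to virus at MOI 1-2. Incubation lasts 48-72 hrs at 37 degrees C before live-cell Renilla substrate is added and luminescence measured.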
Note: top concentration of the series differs between compounds.

Cc1ccc(-c2nnc(Nc3ccc(S(N)(=O)=O)cc3)c3ccccc23)cc1S(=O)(=O)N1CCOCC1
Potency [1]: inactive | Potency [2]: inactive

Source: PubChem BioAssay (NCATS)
